For 8 molecules, binding signal results are on record in PMC8222333, “AsCas12a ultra nuclease facilitates the rapid generation of therapeutic cell medicines”.

B1: CGTC (dsDNA)
DNA 1: GCTATCTAGTGCTCAGTACGCACTGCGTCAGGAAACTTCTGGCAGGACCAGGTCATGAGATCGGAAGAGCACACGTCTGAACTCCAGTCA
DNA 2: TGACTGGAGTTCAGACGTGTGCTCTTCCGATCTCATGACCTGGTCCTGCCAGAAGTTTCCTGACGCAGTGCGTACTGAGCACTAGATAGC
RNA: AAUUUCUACUCUUGUAGAUAGGAAACUUCUGGCAGGACC
B2: CGTG (dsDNA)
DNA 1: B1 DNA 1 with C29G
DNA 2: B1 DNA 2 with G62C
RNA: B1 RNA
B3: CTCA (dsDNA)
DNA 1: B1 DNA 1 with G27T, T28C, C29A
DNA 2: B1 DNA 2 with G62T, A63G, C64A
RNA: B1 RNA
B4: CTAA (dsDNA)
DNA 1: B1 DNA 1 with G27T, T28A, C29A
DNA 2: B1 DNA 2 with G62T, A63T, C64A
RNA: B1 RNA
B5: CTGA (dsDNA)
DNA 1: B1 DNA 1 with G27T, T28G, C29A
DNA 2: B1 DNA 2 with G62T, A63C, C64A
RNA: B1 RNA
B6: GATA (dsDNA)
DNA 1: B1 DNA 1 with C26G, G27A, C29A
DNA 2: B1 DNA 2 with G62T, C64T, G65C
RNA: B1 RNA
B7: GAGA (dsDNA)
DNA 1: B1 DNA 1 with C26G, G27A, T28G, C29A
DNA 2: B1 DNA 2 with G62T, A63C, C64T, G65C
RNA: B1 RNA
B8: CTCC (dsDNA)
DNA 1: B1 DNA 1 with G27T, T28C
DNA 2: B1 DNA 2 with A63G, C64A
RNA: B1 RNA

Where a chain is given by its changes, count along the chain named.

The target of the first experiment is dAsCas12a Ultra (Acidaminococcus sp., UniProt U2UMQ6 1-1307, M537R;F870L;D908A;E993A;D1235A). As to the kind of experiment: Spec-seq (native PAGE EMSA with sequencing of bound and unbound); 25 mM Tris-HCl pH 7.4, 150 mM KCl, 5 mM MgCl2, 10% glycerol, 1 mM DTT, 40 ng/uL salmon sperm DNA; 400 nM Cas12a, 480 nM crRNA, 50 nM library, 37 C 1 h; native PAGE at room temperature; high values mean tight binding. The conditions noted are these: protein: recombinant.
As for B1, the binding signal was -8.54 lnKA.

B2: the binding signal was -9 lnKA.

Regarding B3, the binding signal was -8.8 lnKA.

With B4, the binding signal is -8.92 lnKA.

B5: the binding signal is -8.41 lnKA.

B6: the binding signal is -8.53 lnKA.

Take B7: the binding signal was -8.96 lnKA.

On to B8, for which the binding signal was -8.67 lnKA.

The target of another experiment is dAsCas12a S542R (Acidaminococcus sp., UniProt U2UMQ6 1-1307, S542R;D908A;E993A;D1235A). The experiment is described as above. The conditions noted are these: protein: recombinant.
As for B1, the binding signal was -8.67 lnKA.

B2: the binding signal was -8.73 lnKA.

In the case of B3, the binding signal was -6.35 lnKA.

With B4, the binding signal was -8.47 lnKA.

On to B5, for which the binding signal is -8.41 lnKA.

In the case of B6, the binding signal is -8.17 lnKA.

As for B7, the binding signal is -8.5 lnKA.

Turning to B8, the binding signal was -4.85 lnKA.

The next experiment deals with dAsCas12a K548R (Acidaminococcus sp., UniProt U2UMQ6 1-1307, K548R;D908A;E993A;D1235A). The description is as above. The conditions noted are these: protein: recombinant.
Consider B1, for which the binding signal was -8.4 lnKA.

Another experiment has as its target d-enCas12a (Acidaminococcus sp., UniProt U2UMQ6 1-1307, E174R;S542R;K548R;D908A;E993A;D1235A). The description is as above. The conditions noted are these: protein: recombinant.
For the molecule B1, the binding signal is -2.67 lnKA.

In the case of B2, the binding signal was -4.4 lnKA.

Take B3: the binding signal was -1.97 lnKA.

As to B4, the binding signal was -5.62 lnKA.

Consider B5, for which the binding signal was -5.63 lnKA.

As for B6, the binding signal was -3.28 lnKA.

Take B7: the binding signal is -5.82 lnKA.

Regarding B8, the binding signal was -0.91 lnKA.

The next experiment concerns the target d-enCas12a-Ultra (Acidaminococcus sp., UniProt U2UMQ6 1-1307, E174R;S542R;K548R;M537R;F870L;D908A;E993A;D1235A). The experiment is described as above. The conditions noted are these: protein: recombinant.
As for B1, the binding signal was -0.615 lnKA.

Regarding B2, the binding signal was -1.51 lnKA.

For B3, the binding signal was -0.439 lnKA.

Take B4: the binding signal was -3.05 lnKA.

In the case of B5, the binding signal is -3.17 lnKA.

Consider B6, for which the binding signal was -1.2 lnKA.

As for B7, the binding signal is -3.42 lnKA.

As to B8, the binding signal was -0.27 lnKA.

In the next experiment the target is dAsCas12a E174R (Acidaminococcus sp., UniProt U2UMQ6 1-1307, E174R;D908A;E993A;D1235A). The experiment is described as above. The conditions noted are these: protein: recombinant.
On to B2, for which the binding signal is -8.98 lnKA.

For the molecule B3, the binding signal was -8.26 lnKA.

As for B4, the binding signal was -8.64 lnKA.

Take B6: the binding signal is -6.9 lnKA.

Regarding B8, the binding signal was -8.66 lnKA.
